The list is not random: actives were taken first. Their share in the collection is about 3.5%.
MITF primary: blocks human microphthalmia-associated transcription factor; O75030; AlphaScreen MITF homodimerization, bead proximity signal; inhibition, % at 2.6 µM; hit rate 0.91% among 650,000; in the data active = inhibition above about 50%;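 note: 0% = vehicle wells with protein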
GPR151 ag: activates the human receptor GPR151; Q8TDV0; PathHunter beta-arrestin GPR151 cells, luminescence; activation, % at 11.2 µM; hit rate 1% among 650,000; in the data active = activation above about 4.9%;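 note: 0% = median of compound wells and 100% = cells with positive control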
FBW7 act: activators of human E3 ligase FBW7 | Q969H0 | AlphaScreen FBW7–phospho-cyclin E peptide binding, activator screen | normalized activity (activation), % at 26.1 µM | hit rate 0.13% among 650,000 | AID 1259310; in the data active = normalized activity above about 1.9%;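 note: purified mutant Fbw7 with reduced substrate affinity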
TEAD-YAP inh: TEAD-YAP interaction inhibition; HEK-TIYL cells, TEAD-Gal4/YAP UAS-luciferase luminescence; inhibition, % at 9.12 µM; hit rate 1.4% among 640,000; AID 1259422; in the data active = inhibition above about 32%;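 note: 0% = median of test compound wells and 100% = reference inhibitor wells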
GPR151 confirm: human GPR151 activation, confirmation screen; shares compounds with GPR151 ag; GPR151 PathHunter beta-arrestin cells, luminescence, 90 min; % of EA-reagent control over plate median; activation, % at 11.2 µM; 6,700 tested, under 10 active;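 active = mean percent activation across replicates above the confirmation screen cutoff of 4.91%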
GPR119 ag: activates human GPR119 in a GPR151 counter-screen; shares compounds with GPR151 ag; GPR119 PathHunter beta-arrestin cells, luminescence, 90 min; 0 = compound-well median, 100 = enzyme-acceptor control; activation, % at 11.2 µM; hit rate 0.3% among 6,700;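 active = mean percent activation in the counterscreen above 29.09%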;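 note: counterscreen on off-target GPR119 to flag nonselective hits from the GPR151 activator screen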
Active calls of the source: *; nt = not tested or not shown; ! = repeats disagree.

SMILES	MITF primary	GPR151 ag	FBW7 act	TEAD-YAP inh	GPR151 confirm	GPR119 ag
Cc1ccccc1C(=O)NC(=S)Nc1ccc(Cc2ccncc2)cc1	19	19*	0	8	0	-16
Cc1[nH]c2ccccc2c1CCNC(=O)/C(=C/c1cccc([N+](=O)[O-])c1)NC(=O)c1cccc(Br)c1	6	2	0	-7	nt	nt
Cc1csc(NC(=O)/C=C/c2cccc(Cl)c2)n1	4	5.0*	0	-35	0	-12
CCOC(=O)c1cc(C(=O)NNC(=O)/C=C/C(=O)O)c(C)nc1C	6	5.3*	0	-2	0	-5
Cc1[nH]n(-c2ccccc2)c(=O)c1C(c1cccc(Br)c1)c1c(C)[nH]n(-c2ccccc2)c1=O	0	-1	-1	1	nt	nt
Cc1nc2ccc(N/C=C3\C(=O)C(C)(C)Oc4ccc5ccc(=O)oc5c43)cc2s1	2	5.8*	0	-10	1	5
CCOC(=O)C(=O)Nc1ccc2nc3n(c(=O)c2c1)CCCCC3	-22	5.4*	0	2	0	-6
CCN(CC)C(=O)c1ccc(Sc2ccc(Br)cc2)c([N+](=O)[O-])c1	3	1	0	5	nt	nt
C=CCn1c(=O)c(C(=O)Nc2c(C)n(C)n(-c3ccccc3)c2=O)c(O)c2ccccc21	-1	1	0	2	nt	nt
CC(OC(=O)c1ccc(NS(=O)(=O)c2ccc(F)c(F)c2)cc1)C(=O)NC1CC1 (stereo not drawn)	2	0	0	-5	nt	nt
O=C(CCCc1nc(-c2ccccc2Cl)no1)NCc1ccco1	-2	2	0	3	nt	nt
C=CCN(c1ccc(C(=O)Nc2ccc(Cl)cc2)cc1)S(C)(=O)=O	10	9.2*	0	11	3	16
COc1ccc(-c2nc(NCc3cccnc3)c3ncn(C(C)C)c3n2)cc1	11	4	1	4	nt	nt
Cc1cccc(-n2ncc3c(Nc4ccccc4)ncnc32)c1	10	5	0	-43	nt	nt
COC(=O)CSc1nnc(C)n1-c1ccc(N(C)C)cc1	-18	5.6*	0	1	0	4
C[N+](C)(C)C/C=C1/COCO1	11	14*	0	2	-1	-8
Nc1ccc2nc(-c3ccc(N=Cc4cc([N+](=O)[O-])cc([N+](=O)[O-])c4O)cc3)[nH]c2c1	1	7.0*	0	2	0	3
CCOc1cc(C2C(C(=O)N3CCCCC3)=C(C)NC3=C2C(=O)CCC3)cc(Br)c1OC (stereo not drawn)	5	4.9*	0	12	0	6
COC(=O)C1=C(C(=O)OC)SC(=C2C(=S)C(C)(C)N(C(=O)c3ccc(Cl)cc3Cl)c3ccc(C)cc32)S1	-6	-1	0	1	nt	nt
COc1cc(C2Nc3ccccc3NC3=C2C(=O)CC(c2ccc4c(c2)OCO4)C3)ccc1OC(C)=O (stereo not drawn)	-8	17*	0	-8	2	16
CCN1CCN(C(c2ccccc2)c2sc3nc(-c4ccco4)nn3c2O)CC1 (stereo not drawn)	-12	5.3*	0	3	-1	2
Cc1[nH]c2ccc(CNC(=O)Nc3ccc(F)cc3F)cc2c1C	6	5.9*	0	6	-1	-6
CCNc1cccc(C(=O)NCCN(C(C)C)C(C)C)n1	11	-1	0	12	nt	nt
O=C(Cc1ccccc1)Nc1nnc(SCC(=O)N2CCCc3ccccc32)s1	2	0	0	-1	nt	nt
Cc1ccc(N(C(=O)CCc2ccccc2)C2C=CS(=O)(=O)C2)cc1C (stereo not drawn)	0	5.4*	0	9	0	3
SMILES	MITF primary	GPR151 ag	FBW7 act	TEAD-YAP inh	GPR151 confirm	GPR119 ag
CCOC(=O)c1sc2ncn(Cc3ccc(C(F)(F)F)cc3)c(=O)c2c1C	9	6.2*	0	-3	1	11
O=C(NCC(c1ccc2c(c1)OCO2)N1CCN(c2ccccc2F)CC1)c1cnccn1 (stereo not drawn)	15	5.5*	0	-23	1	6
O=C(NC1CCSC1=O)c1cccc(C(=O)NC2CCSC2=O)c1 (stereo not drawn)	-28	5.3*	0	-3	0	-1
C1=CCC(CN2CCN(C3CCCC3)CC2)CC1 (stereo not drawn)	33	5.1*	0	-6	1	13
CN(C)CC(C)(C)CN(CCC#N)S(=O)(=O)c1cccc2nsnc12	14	5.0*	0	-1	0	0
CN(c1ccc(C(=O)N2CCCC2)cc1)S(=O)(=O)c1ccc(Cl)cc1	10	6.6*	0	1	-1	-16
CC1(C)c2ccccc2N(CC(=O)NCc2ccc(Cl)cc2)C12C=Cc1cc([N+](=O)[O-])ccc1O2 (stereo not drawn)	10	6.3*	0	-5	-1	-4
COc1ccc(-c2nnc3ccc(SCc4ccccc4)nn23)cc1OC	-3	5.6*	0	-8	0	3
Cc1ccc(S(=O)(=O)N(CC(=O)N2CCCC2)C(=O)N2CCN(C)CC2)cc1	-10	-1	0	-1	nt	nt
N#CC1=C(N)Oc2c(sc3ccccc23)C1c1ccc(Cl)cc1Cl (stereo not drawn)	6	0	0	-1	nt	nt
COc1ccc(C2C3C(C)=NN=C3CC(C)(O)C2C(C)=O)cc1 (stereo not drawn)	13	6.6*	0	-1	2	11
CCc1ccc(N2C(=O)C(Cl)=C(Nc3ccc(C(=O)N4CCCC4)cc3)C2=O)cc1	8	5.2*	0	18	0	-5
CCOc1cc(C=C(C(=O)OC)C(=O)OC)ccc1OCc1ccc([N+](=O)[O-])cc1	5	5.2*	0	14	1	10
COC(=O)c1cc(CNC(=O)c2cc3nc(C)cc(C)n3n2)cc(NC(=O)c2ccoc2)c1	-1	1	0	12	nt	nt
Cc1ccc(CNC(=O)C2CCN(Cc3ccc(F)cc3)CC2)cc1	37	0	0	3	nt	nt
COc1ccc(CN(Cc2ccccn2)S(=O)(=O)c2ccc(F)cc2F)cc1OC	4	0	0	5	nt	nt
O=P(CCCO)(c1ccccc1)c1ccccc1	30	10*	0	-3	1	15
O=C(CC(=O)N/N=C/c1c(F)cccc1Cl)NCCc1ccccc1	-5	5.6*	0	0	1	0
COCC1CCCCN1C(=O)c1ccc(OC)c(OC2CCN(C(C)=O)CC2)c1 (stereo not drawn)	0	0	0	9	nt	nt
CC[C@H](C)[C@@H]1NC(=O)[C@H]2CN(C(=O)c3cc(Cl)cc(Cl)c3)CCN2C1=O	-19	0	0	5	nt	nt
COC(=O)c1ccc(/C=C(\c2ccccc2)c2ccncc2)cc1	-4	0	0	-7	nt	nt
COc1ccc2nc(N3CCCC3)sc2c1	12	-6	0	2	nt	nt
Cc1ccc(-c2[nH]ncc2CN(C)Cc2c(C)n[nH]c2C)cc1C	1	-2	0	7	nt	nt

Assay outcomes deposited in PubChem BioAssay by The Scripps Research Institute Molecular Screening Center.
